Experimental data as given in PubChem BioAssay (NCI).
Values joined by “and” are separate entries in the source; they are usually repeats but may differ in a detail not shown here. Identical values can stand only once. This is part of a sample that, as a whole, favours compounds with a hit. Of some 83,000 tested, about 20% had one in any assay.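 Plates (96-well) were seeded with cells, treated with compound at one concentration, and incubated for 48 hours before percent growth was determined.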 Values without a mark were called inactive. Active and inactive are the calls of the source. The calls were made as follows: active = growth percent below 10; inactive = the rest.

Each compound was assayed on MDA-MB-468 breast (assay: NCI-60 one-dose screen, 48 h (100 = growth as untreated, 0 = no growth, -100 = all killed)). Conditions: 10 µM unless noted.
With `CCC(=C(c1ccc(OCCN(CC)CC)cc1)c1ccc(OCCN(CC)CC)cc1)c1ccc(Cl)cc1` the growth was -79.1% (active).
In the case of `O=C1/C(=C/c2cc(F)cc(F)c2)Cc2cc(F)cc(F)c21`, the growth is reported as 74.1%.
With `NC(=O)c1c(NC(=O)c2ccc3ccccc3c2)sc2c1CCC(=O)C2` the growth was 85.8%.
`Cc1cc(NCCCCNc2ccnc3cc(Cl)ccc23)nc(Nc2ccc(C(=O)N3CCCCC3)cc2)n1` was tested, and the growth was -42.3% (active).
In the case of `CCCCN(CCCC)CC(O)CN(CC)CC` (centres undefined), the growth is reported as 101%.
`Cc1ccc(NC(=S)/N=c2/n(-c3ccccc3)nc3n2CCN3C2=NCCN2)cc1` showed a growth of 104%.
For `CCc1ccc(C(=Nc2ccc(N(C)C(=O)CN3CCN(C)CC3)cc2)c2c(O)[nH]c3ccc(C(=O)OC)cc23)cc1`, the growth was -75.6% (active).
Compound `O=C1N(c2ccccc2)C(=S)N[C@]12[C@H](c1ccccc1)C1CCCN1[C@]21C(=O)NC2C=CC(Cl)=C[C@H]21` (some centres undefined) has a growth of 99.7%.
In the case of `Cc1nnc2c(Cc3ccccc3)nc3ccccc3n12`, the growth is reported as 89.6%.
`CCN(CC)CCCC(C)Nc1ccc2ccc(Cl)cc2n1` (centres undefined) gave a growth of 77.8%.
For `CCOC(=O)C(N)Cc1cc(I)c(O)c(I)c1` (centres undefined), the growth was 101% and 113%.
With `COc1cc(/C(Cl)=C/C=C/C(=O)c2c(C)[n+]([O-])c3ccc(Cl)cc3[n+]2[O-])cc(OC)c1OC` the growth was -11.2% (active).
For `COC(=O)CNC(=O)[C@@H](OC)[C@@H]1Cc2cc3cc(OC4CC(OC5CC(O)C(O)C(C)O5)C(O)C(C)O4)c(C)c(O)c3c(O)c2C(=O)[C@H]1OC1CC(OC2CC(OC3CC(C)(O)C(O)C(C)O3)C(O)C(C)O2)C(O)C(C)O1` (some centres undefined), the growth was -22.3% (active).
Work on `CN1CCN(Cc2ccc(NC(=O)c3cncc(C#Cc4cncc5nccnc45)c3)cc2C(F)(F)F)CC1` yielded a growth of 87%.
With `Cc1cc(C(C)(C)C)cc(C)c1CC1=NCCN1` the growth was 93.5%.
Compound `O=C(O)C[C@H](O)C[C@H](O)/C=C/c1c(C2CC2)nc2ccccc2c1-c1ccc(F)cc1` has a growth of 75.1%.
`CC(=O)c1ccc(NS(=O)(=O)c2ccc([N+](=O)[O-])cc2)cc1` was tested, and the growth was 98.9%.
With `COc1ccc2[nH]c(O)c(/C=c3/ccc4c(c3)N=C(c3ccc(C(F)(F)F)cc3)N=4)c2c1` the growth was 93.8%.
In the case of `CCOC(=O)NC(N)=O`, the growth is reported as 105% and 98.7%.
`Nc1ccc(Sc2ccc([N+](=O)[O-])c3nonc23)cc1` showed a growth of 67.3%.
Compound `O=S(=O)(NCCNc1nccc(-c2c(-c3cccc(F)c3)nc3sccn23)n1)c1ccccc1` has a growth of 43.6%.
With `CCOc1ccc(NC(=O)CSc2oc(-c3ccccc3)nc2S(=O)(=O)c2ccc(C)cc2)cc1` the growth was 53%.
`COC(=O)[C@H](NC(=O)C1(C)CCC[C@]2(C)[C@H]3C[C@H]4C(C(C)C)=C[C@]3(CC[C@@H]12)[C@@H]1C(=O)CCC(=O)[C@@H]14)C(C)C` (some centres undefined) showed a growth of 101%.
`c1ccc(-c2cc3cc4ccccc4cn3c2)cc1` gave a growth of 79.8%.
Compound `CC(=O)OCC(=O)[C@@]1(O)CC[C@H]2[C@@H]3CC[C@@H]4C[C@H](O)CC[C@]4(C)[C@H]3C(=O)C[C@@]21C` has a growth of 98.1%.
Work on `CCC1NC(=O)c2cc(S(N)(=O)=O)c(Cl)cc2N1` (centres undefined) yielded a growth of 107%.
`COc1ccc(/C(C)=C(\c2ccc(Cl)cc2)c2ccc(OCCN)cc2)cc1` showed a growth of 67.2%.
`NC(=O)c1ccc[n+](Cc2ccc(Cl)cc2Cl)c1` was tested, and the growth was 101%.
`O=C1c2cc(S(=O)(=O)O)ccc2C(=O)c2c1cccc2[N+](=O)[O-]` was tested, and the growth was 114%.
In the case of `O=C1/C(=C/c2ccc(Cl)c(Cl)c2)CN(C(=O)CCN2CCC(=NO)CC2)C/C1=C\c1ccc(Cl)c(Cl)c1`, the growth is reported as -72.3% (active).
`CC/C(=N/NC(N)=O)c1ccccc1` showed a growth of 103%.
`CC(C)(C)[Si](C)(C)OC1[C@@H](COC(N)=O)O[C@@H](n2cnc3c(N)ncnc32)[C@H]1O[Si](C)(C)C(C)(C)C` (some centres undefined) showed a growth of 97.2%.
In the case of `CCN1C(=O)N(CC)C2C1NN=c1s/c(=C\c3ccc(OC)cc3)c(=O)n12` (centres undefined), the growth is reported as -0.192% (active).
Work on `COc1ccccc1Cn1cc(C#N)c(N)c1C(=O)c1ccc(Br)cc1` yielded a growth of 72.2%.
Work on `CC(C)(C)CC(C)(C)Nc1c(-c2ccc(-c3ccccc3)cc2)nc2cnccn12` yielded a growth of 109%.
With `Cc1ccc2cnc(N)c(C#Cc3cc(C(=O)Nc4ccc(CN5CCN(C)CC5)c(C(F)(F)F)c4)cnc3C)c2c1` the growth was 15.5%.
For `Nc1c(C(=O)C[C@@H](N)CO)ccc2c1C(=O)CCO2`, the growth was -14.1% (active).
`CCOC(=O)CNC1=C(Cl)C(=O)N(Cc2ccc(Cl)cc2)C1=O` showed a growth of 105%.
With `CCCCOc1ccc(/C(C)=N/Nc2cc(C)nc3ccc(Br)cc23)cc1` the growth was 113%.
